Records with an inconclusive call do not appear. The source made the active and inactive calls. Unless noted, calls follow the shape of the dose curve; as a rule, active = well fitted curve in the direction sought with a large enough effect in the repeat runs; inconclusive = weak or mixed curves; inactive = no such curve, though single readings can be large; an effect the other way counts as inactive or inconclusive.
How the values were obtained:
[1] = qHTS assay to identify small molecule HDAC inhibitors (AID 1259364); also: potency is read from the fitted curve at half-maximal effect;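 also: wild-type HCT-116 cells with endogenous class I/II HDAC activity; nearly all actives have a fitted effect of over 45% in size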; as to activity change, negative = inhibition: top concentration of the series differs between compounds
Method in brief: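 Quantitative high-throughput format: overnight-seeded HCT-116 cells got compounds for 2 hr at 37C; HDAC-Glo I/II reagent added, 30 min RT, luminescence measured.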

[2] = qHTS assay to identify small molecule HDAC inhibitors - cell viability counter screen (AID 1259365); also: nearly all actives have a fitted effect of over 50% in size; also: potency is read from the fitted curve at half-maximal effect; as to activity change, negative = cytotoxicity: series mostly up to about 92 µM
Method in brief: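 HCT-116 wild-type, overnight attachment; 2hr drug exposure, 37C; CellTiter-Glo luminescent ATP readout after 30min RT.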

[3] = qHTS assay to identify small molecule agonists of the sonic hedgehog signaling (Shh) pathway - cell viability counter screen (AID 1259366); also: nearly all actives have a fitted effect of over 50% in size; also: potency is read from the fitted curve at half-maximal effect
Method in brief: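 Compounds in DMSO were pin-transferred onto 3T3 Gli1-Luc cells that had settled 4hr; plates then stood 24hr at 37C and 5% CO2. One hour before the end, CellTiter-Fluor was added and fluorescence recorded.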

[4] = qHTS assay to identify small molecule antagonists of the sonic hedgehog signaling (Shh) pathway - cell viability counter screen (AID 1259367); also: nearly all actives have a fitted effect of over 55% in size; also: potency is read from the fitted curve at half-maximal effect
Method in brief: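 Conditioned medium drove Shh signaling in 3T3 Gli1-Luc cells exposed to compounds at 37C and 5% CO2. Viability was determined from CellTiter-Fluor fluorescence, with reagent incubated 1 hr after 23 hr of treatment.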

[5] = qHTS assay to identify small molecule agonists of the sonic hedgehog signaling (Shh) pathway (AID 1259368; calls by dose curve;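 also: NIH/3T3-derived 3T3Gli1-Luc cells carrying a stable Gli1-driven firefly luciferase reporter; series mostly up to about 92 µM; nearly all actives have a fitted effect of over 15% in size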)
Method in brief: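 Quantitative high-throughput format using a Gli1-driven firefly luciferase reporter line derived from NIH/3T3 cells. After a 24 hr compound treatment at 37 C and 5% CO2, luminescence reported Gli1 response element activity.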

[6] = qHTS assay to identify small molecule antagonists of the sonic hedgehog signaling (Shh) pathway (AID 1259369; calls by dose curve; also: nearly all actives have a fitted effect of over 45% in size; also: potency is read from the fitted curve at half-maximal effect)
Method in brief: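 Stable Gli1-Luc reporter NIH/3T3 clone; quantitative HTS in stimulated mode with conditioned medium. Luminescence measured after 24hr compound treatment at 37 C.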

[7] = biological target: Estrogen receptor beta (Homo sapiens) (UniProt Q92731); test: qHTS assay to identify small molecule agonists of the estrogen receptor beta (ER-beta) signaling pathway (AID 1259377; active = well fitted activation curve with a large enough effect in the signal ratio in the repeat runs, not every such curve was filed as active; the % refers to the signal ratio)
Estrogen receptor beta (Homo sapiens), sequence (Q92731 whole entry, looked up): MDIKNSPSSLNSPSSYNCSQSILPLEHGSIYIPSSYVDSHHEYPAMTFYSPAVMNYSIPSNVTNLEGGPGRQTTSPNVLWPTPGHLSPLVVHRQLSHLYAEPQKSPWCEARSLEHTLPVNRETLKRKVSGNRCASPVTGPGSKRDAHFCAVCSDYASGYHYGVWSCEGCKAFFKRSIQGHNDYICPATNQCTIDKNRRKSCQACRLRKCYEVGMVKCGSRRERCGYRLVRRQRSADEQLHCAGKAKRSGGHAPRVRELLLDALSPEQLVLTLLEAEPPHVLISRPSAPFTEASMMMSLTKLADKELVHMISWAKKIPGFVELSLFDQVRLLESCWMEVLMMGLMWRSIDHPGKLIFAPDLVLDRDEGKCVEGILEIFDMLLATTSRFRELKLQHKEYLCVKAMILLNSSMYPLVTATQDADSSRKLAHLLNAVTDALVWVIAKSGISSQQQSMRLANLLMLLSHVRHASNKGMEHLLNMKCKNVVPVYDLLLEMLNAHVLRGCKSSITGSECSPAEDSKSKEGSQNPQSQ
Method in brief: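 qHTS in ER-beta-UAS-bla HEK293T cells: 6 hr settling, then 16 hr compound at 37C, then LiveBLAzer substrate 2 h at RT before fluorescence reading.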

[8] = qHTS assay to identify small molecule agonists of the androgen receptor (AR) signaling pathway in the presence of an antagonist - cell viability counter screen (AID 1259379); also: nearly all actives have a fitted effect of over 25% in size; also: potency is read from the fitted curve at half-maximal effect;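 as to activity change, negative = cytotoxicity: MDA-kb2 human breast cancer cells carrying an MMTV luciferase reporter; series mostly up to about 92 µM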
Method in brief: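 Nilutamide-containing (3.0uM final) MDA-kb2 cultures, 3,000 cells/well, were treated with compounds across 15 concentrations. After 16 hr at 37C with no CO2, cell viability was determined by CellTiter-Fluor fluorescence in the luciferase assay wells.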

[9] = biological target: Estrogen receptor beta (Homo sapiens) (UniProt Q92731); test: qHTS assay to identify small molecule antagonists of the estrogen receptor beta (ER-beta) signaling pathway (AID 1259378; active = well fitted inhibition curve with a large enough effect in the signal ratio in the repeat runs, not every such curve was filed as active; the % refers to the signal ratio; also: potency is read from the fitted curve at half-maximal effect)
Method in brief: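 ER-beta-UAS-bla HEK293T (GripTite) cells in 2% charcoal-stripped FBS medium were preincubated 6 hr at 37C, dosed with compound, then stimulated with 1 nM E2 (final) for 16 hr; beta-lactamase reporter read by B/G FRET fluorescence after 2 hr substrate loading.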
% is scaled to controls: 0 for no effect and ±100 for the full control effect.

C=COCCCC
inactive: Potency [1] | Potency [2] | Potency [3] | Potency [4] | Potency [5] | Potency [6] | outcome [7] | Potency [8]

CC(C)(c1ccc(Oc2ccc(N)cc2)cc1)c1ccc(Oc2ccc(N)cc2)cc1
inactive: Potency [1] | Potency [2] | Potency [3] | Potency [4] | Potency [5] | outcome [7]
active: Potency [8] 54.5 µM

CCOC(=O)[C@H](C)O
inactive: Potency [1] | Potency [2] | Potency [3] | Potency [4] | Potency [5] | outcome [7] | Potency [9] | Potency [8]

COc1cc(OC)nc(NC(=O)NS(=O)(=O)Nc2ccccc2C(=O)N(C)C)n1
inactive: Potency [1] | Potency [2] | Potency [3] | Potency [4] | Potency [5] | outcome [7] | Potency [8]

C=Cc1ccc(O)c(OC)c1
active: Potency [3] 54.5 µM | Potency [4] 27.3 µM | Potency [6] 13.7 µM
inactive: Potency [1] | Potency [2] | Potency [5] | Potency [9] | Potency [8]

CCCC(C)C=O (stereo unspecified)
inactive: Potency [1] | Potency [2] | Potency [3] | Potency [4] | Potency [5] | Potency [6] | outcome [7] | Potency [8]

Cc1ccc(C2OC[C@@H]3OC(c4ccc(C)cc4)O[C@H]([C@H](O)CO)[C@@H]3O2)cc1 (stereo partly specified)
inactive: Potency [1] | Potency [2] | Potency [3] | Potency [4] | Potency [5] | Potency [6] | Potency [8]

CN[C@H]1CC[C@@H](c2ccc(Cl)c(Cl)c2)c2ccc(S(N)(=O)=O)cc21
inactive: Potency [1] | Potency [2] | Potency [5]
active: Potency [3] 30.6 µM | Potency [4] 61.1 µM | Potency [6] 3.06 µM | Potency [9] 24.3 µM

CCC1(C)C(=O)N(Cl)C(=O)N1Cl (stereo unspecified)
inactive: Potency [1] | Potency [2] | Potency [3] | Potency [4] | Potency [5] | Potency [6] | Potency [8]

C=Cc1ccncc1
inactive: Potency [1] | Potency [2] | Potency [3] | Potency [4] | Potency [5] | Potency [6] | Potency [8]

Oc1ccc(Cl)cc1C1CCCC1
inactive: Potency [1] | Potency [2] | Potency [3] | Potency [4] | Potency [5] | outcome [7] | Potency [8]

ClC(c1ccccc1)(c1ccccc1)c1ccccc1
inactive: Potency [1] | Potency [2] | Potency [3] | Potency [4] | Potency [5] | Potency [6] | Potency [8]

CSc1ccc(O)cc1C
active: Potency [3] 43.3 µM | Potency [4] 27.3 µM | Potency [6] 13.7 µM
inactive: Potency [1] | Potency [2] | Potency [5] | Potency [8]

C/C(=N\[Si](C)(C)C)O[Si](C)(C)C
inactive: Potency [1] | Potency [2] | Potency [3] | Potency [4] | Potency [5] | Potency [6] | Potency [8]

CCOC=C(C(=O)OCC)C(=O)OCC
inactive: Potency [1] | Potency [2] | Potency [3] | Potency [4] | Potency [5] | Potency [6] | Potency [8]

C/C=C/C(=O)C1=C(C)C=CCC1(C)C
inactive: Potency [1] | Potency [2] | Potency [3] | Potency [4] | Potency [5] | Potency [6] | Potency [8]

CC/C=C(\C)C=O
inactive: Potency [1] | Potency [2] | Potency [3] | Potency [4] | Potency [5] | Potency [6] | Potency [8]

C=CC(=O)OCCOC1C2CCC1C1CC=CC12 (stereo unspecified)
inactive: activity change, negative = inhibition [1] 5.48% [at 19 µM] | activity change, negative = cytotoxicity [2] 3.58% [at 19 µM] | viability change, negative = cytotoxic [3] 9.3% [at 19 µM] | viability change, negative = cytotoxic [4] 5.82% [at 19 µM] | activity change [5] -1.29% [at 18.9 µM, hits give high values] | activity change, negative = inhibition [6] 6.04% [at 19 µM] | activity change, negative = cytotoxicity [8] -6.73% [at 19 µM]

COc1ccc(OC)c(N=Nc2c(O)ccc3ccccc23)c1
inactive: Potency [5] | outcome [7]
active: Potency [1] 27.3 µM | Potency [2] 24.3 µM | Potency [3] 13.7 µM | Potency [4] 13.7 µM | Potency [8] 24.3 µM

Cn1ccnc1
inactive: Potency [1] | Potency [2] | Potency [3] | Potency [4] | Potency [5] | Potency [6] | outcome [7] | Potency [8]

CN1CCN(C)CC1
inactive: Potency [1] | Potency [2] | Potency [3] | Potency [4] | Potency [5] | outcome [7] | Potency [8]

O=C(Nc1ccc([N+](=O)[O-])cc1)Nc1ccc([N+](=O)[O-])cc1 (tested in a mixture with another compound)
inactive: Potency [1] | Potency [2] | Potency [3] | Potency [4] | Potency [5] | outcome [7] | Potency [8]

Cc1ccc(S(=O)(=O)C(I)I)cc1
inactive: Potency [1] | Potency [2] | Potency [5]
active: Potency [3] 6.11 µM | Potency [4] 7.7 µM | Potency [6] 1.22 µM | Potency [8] 68.6 µM

— PubChem BioAssay (Tox21)
